Results from the supplement of paper PMC10849652.
Targets with a hit are over-represented here; the source holds about 8,800 in all. About 0.5% of all pairs of compound and target were hits. Unmarked numbers belong to inactive results.

Assays:
Test in all cases: log2 fold change, soluble protein after heating vs DMSO (PISA); higher = thermal stabilisation; K562 lysate, 10 uM; active = over 0.2 and 3.5 SD of the protein, either way, in both replicates (recomputed)
[1] = compound: CN1CC[C@H](c2c(O)cc(O)c3c(=O)cc(-c4ccccc4Cl)oc23)[C@H](O)C1 [alvocidib]
How it was run: (§1)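 Dounce homogenisation of K562 pellets in PBS pH 7.4 with 1 mM MgCl2 produced a crude extract, used at 1 mg/mL protein. Exposure to 10 μM compound lasted 30 min, and aliquots were then heated for 3 min across 48°C-58°C, pooled and brought to 0.5% NP-40 at 4°C. The supernatant after 21,000xg for 90 min was quantified by TMTpro 16plex LC-MS/MS with channel sums equalised. Duplicate values are given as log-two fold change in thermal stability relative to solvent controls.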

[2] = compound: CN1CCc2c(c3ccccc3n2Cc2ccc(C(=O)NO)cc2)C1 [Tubastatin A]
How it was run: as §1

[3] = compound: CNC(=O)C1=CC=CC=C1NC2=NC(=NC=C2Cl)NC3=C(C=C(C=C3)N4CCOCC4)OC
How it was run: as §1

[4] = compound: CNC(=O)c1ccc(Nc2ncc(C(F)(F)F)c(NCc3nccnc3N(C)S(C)(=O)=O)n2)cc1 [defactinib]
How it was run: as §1

[5] = compound: CNc1nc(-c2ccc3c(N)n[nH]c3c2)cc(N2C[C@@H](C(=O)NC3CCCCC3)CC[C@H]2C)n1
How it was run: as §1

[6] = compound: COC(=O)N[C@@H](C)CNc1nccc(-c2cn(C(C)C)nc2-c2cc(Cl)cc(NS(C)(=O)=O)c2F)n1 [encorafenib]
How it was run: as §1

[7] = compound: COC(=O)[C@H](CCSC)NC(=O)C1=C(C=C(C=C1)NC[C@H](CS)N)C2=CC=CC=C2
How it was run: as §1

[8] = compound: COc1cc(Nc2ncc3c(n2)-c2ccc(Cl)cc2C(c2c(F)cccc2OC)=NC3)ccc1C(=O)O [alisertib]
How it was run: as §1

[9] = compound: COc1cc2nc(-c3cc(F)ccc3O)nc(N[C@@H]3CNC[C@H]3C(C)(C)O)c2cc1OC
How it was run: as §1

[10] = compound: COc1cc2ncnc(Nc3ccc(F)c(Cl)c3)c2cc1OCCCN1CCOCC1 [gefitinib]
How it was run: as §1

UniProt P04114, sequence (P04114 whole entry, looked up): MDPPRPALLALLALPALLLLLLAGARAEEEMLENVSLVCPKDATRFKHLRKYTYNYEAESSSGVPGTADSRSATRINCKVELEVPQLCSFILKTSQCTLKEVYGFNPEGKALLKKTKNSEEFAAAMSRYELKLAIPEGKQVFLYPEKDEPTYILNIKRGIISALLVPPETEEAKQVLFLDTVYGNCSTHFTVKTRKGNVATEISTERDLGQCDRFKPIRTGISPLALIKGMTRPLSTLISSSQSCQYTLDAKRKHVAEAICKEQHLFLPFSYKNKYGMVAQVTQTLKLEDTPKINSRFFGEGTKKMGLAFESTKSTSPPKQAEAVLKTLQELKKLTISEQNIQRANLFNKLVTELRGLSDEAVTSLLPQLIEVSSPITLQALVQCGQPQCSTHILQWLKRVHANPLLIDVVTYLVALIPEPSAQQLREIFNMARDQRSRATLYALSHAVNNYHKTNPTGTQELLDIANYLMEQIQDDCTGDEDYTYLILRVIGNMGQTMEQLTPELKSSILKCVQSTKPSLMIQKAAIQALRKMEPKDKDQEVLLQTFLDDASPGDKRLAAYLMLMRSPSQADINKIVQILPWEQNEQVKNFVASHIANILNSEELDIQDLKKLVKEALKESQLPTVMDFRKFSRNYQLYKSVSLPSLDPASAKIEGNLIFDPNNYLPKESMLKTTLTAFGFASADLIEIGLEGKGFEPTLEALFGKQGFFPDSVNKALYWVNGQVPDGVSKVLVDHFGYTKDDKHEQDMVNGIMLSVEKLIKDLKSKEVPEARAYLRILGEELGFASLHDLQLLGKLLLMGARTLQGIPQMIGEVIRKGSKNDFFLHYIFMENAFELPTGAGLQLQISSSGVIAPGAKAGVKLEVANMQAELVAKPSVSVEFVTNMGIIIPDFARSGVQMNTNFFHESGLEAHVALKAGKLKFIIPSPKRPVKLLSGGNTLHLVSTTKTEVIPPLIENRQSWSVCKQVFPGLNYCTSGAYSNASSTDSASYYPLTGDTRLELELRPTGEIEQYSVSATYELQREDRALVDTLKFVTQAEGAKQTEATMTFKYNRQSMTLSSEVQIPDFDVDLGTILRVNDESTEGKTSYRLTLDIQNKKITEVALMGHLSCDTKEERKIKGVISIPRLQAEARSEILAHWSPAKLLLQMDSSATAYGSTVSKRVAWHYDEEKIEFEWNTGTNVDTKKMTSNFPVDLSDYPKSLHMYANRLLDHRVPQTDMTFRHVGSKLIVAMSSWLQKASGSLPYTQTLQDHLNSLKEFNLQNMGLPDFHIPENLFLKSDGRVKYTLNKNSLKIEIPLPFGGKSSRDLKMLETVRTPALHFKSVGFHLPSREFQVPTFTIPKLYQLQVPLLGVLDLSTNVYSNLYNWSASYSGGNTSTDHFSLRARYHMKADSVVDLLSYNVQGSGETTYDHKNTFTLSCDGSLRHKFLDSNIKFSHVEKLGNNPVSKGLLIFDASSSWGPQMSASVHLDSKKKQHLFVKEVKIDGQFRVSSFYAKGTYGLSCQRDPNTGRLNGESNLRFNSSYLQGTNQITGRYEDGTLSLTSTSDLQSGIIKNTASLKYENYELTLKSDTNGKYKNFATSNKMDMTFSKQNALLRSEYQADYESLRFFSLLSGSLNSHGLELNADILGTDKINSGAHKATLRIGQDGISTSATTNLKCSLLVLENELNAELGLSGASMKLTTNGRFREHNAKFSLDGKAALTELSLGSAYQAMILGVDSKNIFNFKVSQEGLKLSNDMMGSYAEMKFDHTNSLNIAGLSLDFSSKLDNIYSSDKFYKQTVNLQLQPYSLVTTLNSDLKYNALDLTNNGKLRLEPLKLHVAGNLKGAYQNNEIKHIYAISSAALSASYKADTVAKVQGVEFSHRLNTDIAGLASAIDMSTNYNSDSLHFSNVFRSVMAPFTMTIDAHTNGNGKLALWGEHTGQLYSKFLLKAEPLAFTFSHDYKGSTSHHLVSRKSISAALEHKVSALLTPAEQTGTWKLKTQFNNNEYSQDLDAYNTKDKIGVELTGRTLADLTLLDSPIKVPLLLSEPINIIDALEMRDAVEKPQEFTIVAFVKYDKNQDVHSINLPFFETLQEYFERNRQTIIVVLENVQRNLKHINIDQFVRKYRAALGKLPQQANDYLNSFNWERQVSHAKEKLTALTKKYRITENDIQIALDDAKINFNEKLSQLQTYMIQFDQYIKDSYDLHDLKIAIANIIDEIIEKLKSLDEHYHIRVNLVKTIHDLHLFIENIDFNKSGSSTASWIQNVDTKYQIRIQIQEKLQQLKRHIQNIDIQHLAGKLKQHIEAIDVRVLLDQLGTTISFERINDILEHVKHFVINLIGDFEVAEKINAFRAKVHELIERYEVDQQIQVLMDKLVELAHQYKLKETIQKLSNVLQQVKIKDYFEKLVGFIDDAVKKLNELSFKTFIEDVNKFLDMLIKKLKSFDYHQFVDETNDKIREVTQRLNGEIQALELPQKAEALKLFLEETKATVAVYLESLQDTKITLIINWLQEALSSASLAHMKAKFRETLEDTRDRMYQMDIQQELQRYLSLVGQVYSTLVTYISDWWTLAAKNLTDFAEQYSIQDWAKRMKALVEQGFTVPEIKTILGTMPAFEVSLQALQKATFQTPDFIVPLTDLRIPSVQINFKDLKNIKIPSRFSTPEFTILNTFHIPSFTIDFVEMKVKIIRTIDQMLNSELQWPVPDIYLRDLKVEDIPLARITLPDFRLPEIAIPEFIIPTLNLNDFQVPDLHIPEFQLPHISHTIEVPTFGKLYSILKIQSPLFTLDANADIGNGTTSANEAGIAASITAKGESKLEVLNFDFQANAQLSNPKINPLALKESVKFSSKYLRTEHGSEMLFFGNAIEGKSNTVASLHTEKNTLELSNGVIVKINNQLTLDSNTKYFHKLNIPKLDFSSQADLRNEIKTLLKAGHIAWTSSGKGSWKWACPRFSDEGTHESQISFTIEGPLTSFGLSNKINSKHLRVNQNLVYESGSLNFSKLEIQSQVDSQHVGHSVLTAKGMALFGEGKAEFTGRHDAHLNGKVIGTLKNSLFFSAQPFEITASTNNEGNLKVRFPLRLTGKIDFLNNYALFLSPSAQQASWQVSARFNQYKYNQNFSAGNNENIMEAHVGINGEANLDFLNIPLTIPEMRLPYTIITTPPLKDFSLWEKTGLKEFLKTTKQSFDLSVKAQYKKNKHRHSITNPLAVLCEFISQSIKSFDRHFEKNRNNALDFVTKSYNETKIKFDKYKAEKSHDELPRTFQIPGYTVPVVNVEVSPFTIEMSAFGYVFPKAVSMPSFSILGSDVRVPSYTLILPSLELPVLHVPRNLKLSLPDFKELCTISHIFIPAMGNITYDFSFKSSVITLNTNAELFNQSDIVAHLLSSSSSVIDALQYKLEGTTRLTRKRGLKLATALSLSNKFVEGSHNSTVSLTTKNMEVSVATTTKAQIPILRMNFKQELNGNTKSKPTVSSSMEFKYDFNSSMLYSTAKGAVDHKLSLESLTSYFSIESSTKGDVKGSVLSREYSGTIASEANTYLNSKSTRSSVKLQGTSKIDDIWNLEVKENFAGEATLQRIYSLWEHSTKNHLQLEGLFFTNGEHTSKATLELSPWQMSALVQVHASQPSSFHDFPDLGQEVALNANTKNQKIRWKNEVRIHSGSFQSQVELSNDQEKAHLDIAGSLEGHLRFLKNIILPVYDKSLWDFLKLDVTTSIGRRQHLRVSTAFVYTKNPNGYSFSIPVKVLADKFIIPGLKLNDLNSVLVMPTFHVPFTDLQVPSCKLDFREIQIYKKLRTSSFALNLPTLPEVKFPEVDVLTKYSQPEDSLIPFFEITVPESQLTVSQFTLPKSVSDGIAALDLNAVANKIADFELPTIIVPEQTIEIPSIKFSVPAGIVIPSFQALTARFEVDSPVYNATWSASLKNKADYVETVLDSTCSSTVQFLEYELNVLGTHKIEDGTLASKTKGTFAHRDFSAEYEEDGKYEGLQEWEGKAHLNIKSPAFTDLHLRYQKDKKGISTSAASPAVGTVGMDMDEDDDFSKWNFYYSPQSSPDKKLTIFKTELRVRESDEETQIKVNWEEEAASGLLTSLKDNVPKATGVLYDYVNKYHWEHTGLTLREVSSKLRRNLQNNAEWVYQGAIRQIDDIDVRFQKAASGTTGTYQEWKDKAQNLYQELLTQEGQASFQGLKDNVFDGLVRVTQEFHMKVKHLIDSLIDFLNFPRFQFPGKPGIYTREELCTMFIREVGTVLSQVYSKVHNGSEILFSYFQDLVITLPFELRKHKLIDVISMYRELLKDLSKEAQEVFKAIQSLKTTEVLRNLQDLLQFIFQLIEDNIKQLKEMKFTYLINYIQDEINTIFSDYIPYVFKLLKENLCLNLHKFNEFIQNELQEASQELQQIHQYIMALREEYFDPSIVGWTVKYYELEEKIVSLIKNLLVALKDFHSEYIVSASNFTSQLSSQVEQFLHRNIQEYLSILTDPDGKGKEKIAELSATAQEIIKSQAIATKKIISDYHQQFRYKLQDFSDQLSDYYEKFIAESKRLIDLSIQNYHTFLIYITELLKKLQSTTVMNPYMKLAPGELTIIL
UniProt Q99943, sequence (Q99943 whole entry, looked up): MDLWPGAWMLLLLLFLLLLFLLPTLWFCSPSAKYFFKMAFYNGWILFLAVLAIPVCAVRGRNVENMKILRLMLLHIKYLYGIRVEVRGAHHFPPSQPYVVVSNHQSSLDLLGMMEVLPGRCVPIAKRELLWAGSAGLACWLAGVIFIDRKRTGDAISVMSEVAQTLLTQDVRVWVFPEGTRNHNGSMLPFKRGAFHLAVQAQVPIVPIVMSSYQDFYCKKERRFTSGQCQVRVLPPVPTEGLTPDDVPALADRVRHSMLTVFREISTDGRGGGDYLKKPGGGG
UniProt Q96GS6, sequence (Q96GS6 whole entry, looked up): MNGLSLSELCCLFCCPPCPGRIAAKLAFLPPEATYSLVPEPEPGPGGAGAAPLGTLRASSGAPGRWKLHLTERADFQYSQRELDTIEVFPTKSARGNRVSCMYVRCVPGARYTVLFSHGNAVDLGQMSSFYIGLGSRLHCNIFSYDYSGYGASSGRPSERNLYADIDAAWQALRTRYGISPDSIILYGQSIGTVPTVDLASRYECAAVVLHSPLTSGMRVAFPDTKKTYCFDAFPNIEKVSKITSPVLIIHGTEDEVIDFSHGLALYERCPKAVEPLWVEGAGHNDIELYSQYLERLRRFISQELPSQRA

| Target | log2 fold change [1] | log2 fold change [2] | log2 fold change [3] | log2 fold change [4] | log2 fold change [5] | log2 fold change [6] | log2 fold change [7] | log2 fold change [8] | log2 fold change [9] | log2 fold change [10] |
| --- | --- | --- | --- | --- | --- | --- | --- | --- | --- | --- |
| ALG8 (UniProt Q9BVK2) | 0.004 | -0.118 | -0.007 | 0.001 | -0.012 | 0.04 | -0.09 | 0.076 | -0.019 | 0.103 |
| ABHD17A isoform 2 (UniProt Q96GS6) | -0.025 | 0.023 | -0.025 | -0.009 | 0.01 | -0.009 | -0.222 | -0.12 | 0.04 | 0.044 |
| ANP32A (UniProt P39687) | -0.039 | 0.027 | -0.006 | 0.016 | -0.056 | -0.024 | -0.048 | 0.018 | -0.014 | -0.007 |
| ADAMTS5 (UniProt Q9UNA0) | -0.33 | 0.149 | 0.105 | -0.052 | 0.278 | -0.134 | -0.012 | 0.073 | 0.109 | -0.093 |
| APOB (UniProt P04114) | -0.078 | 0.099 | -0.021 | -0.04 | 0.264 | -0.008 | 0.003 | -0.024 | 0.023 | 0.014 |
| AGPAT1 (UniProt Q99943) | -0.002 | -0.015 | 0.052 | -0.007 | -0.033 | 0.075 | -0.016 | -0.015 | -0.232 | 0.028 |
| ACSL4 (UniProt O60488) | 0.023 | -0.06 | 0.047 | 0.054 | -0.034 | 0.003 | 0.073 | -0.017 | 0.019 | 0.014 |
| ACADS (UniProt P16219) | -0.011 | -0.003 | 0.019 | -0.011 | 0.014 | -0.034 | 0.071 | -0.003 | -0.037 | -0.023 |
| ARAP1 (UniProt Q96P48) | -0.027 | -0.135 | 0.033 | 0.075 | 0.017 | 0.06 | 0.078 | 0.015 | 0.003 | 0.041 |
| ACTG1 (UniProt I3L4N8) | 0.089 | 0.119 | 0.046 | -0.142 | -0.005 | 0.209 | 0 | -0.198 | -0.003 | -0.115 |
| AIMP1 isoform 2 (UniProt Q12904) | 0.056 | -0.118 | 0.01 | 0.018 | 0.028 | -0.005 | 0.11 | 0.004 | -0.009 | -0.029 |
| ALDH6A1 (UniProt Q02252) | -0.044 | 0.43 (active) | 0.106 | 0.018 | 0.091 | -0.015 | 0.103 | 0.086 | 0.061 | 0.098 |
| AGO4 (UniProt Q9HCK5) | -0.013 | -0.003 | 0.003 | -0.027 | -0.214 (active) | 0.025 | -0.092 | -0.008 | 0.037 | -0.015 |
| ANKRD30B (UniProt Q9BXX2) | -0.307 | 0.007 | -0.01 | -0.155 | 0.284 | -0.113 | 0.164 | -0.002 | -0.067 | -0.036 |
| ALDH2 (UniProt P05091) | 0.059 | -0.006 | 0.437 (active) | -0.03 | -0.051 | 0.006 | -0.03 | 0.037 | -0.016 | 0.014 |
| ANLN (UniProt Q9NQW6) | -0.037 | -0.196 | 0.058 | 0.012 | 0.011 | 0.036 | 0.102 | 0.051 | 0.004 | 0.03 |
| ARHGEF1 (UniProt M0QZR4) | 0.011 | -0.085 | 0.016 | -0.005 | -0.016 | 0.022 | 0.063 | 0.001 | -0.01 | -0.014 |
| ASNS (UniProt P08243) | 0.019 | -0.025 | -0.036 | 0.006 | 0.027 | -0.009 | -0.12 | 0.019 | 0.009 | 0.004 |
| ANXA11 (UniProt P50995) | -0.025 | 0.017 | 0.009 | -0.012 | -0.019 | -0.004 | 0.027 | 0.015 | -0.015 | -0.014 |
| ASCC2 (UniProt Q9H1I8) | -0.009 | -0.105 | 0.002 | 0 | -0.003 | 0.007 | 0.037 | -0.014 | 0.016 | -0.057 |
| ALDH1A1 (UniProt P00352) | 0.06 | -0.004 | 0.004 | -0.007 | -0.037 | -0.009 | -0.043 | 0.01 | -0.001 | -0.017 |
| ACLY (UniProt P53396) | 0.022 | 0.078 | -0.006 | -0.036 | 0.01 | -0.043 | 0.133 | 0.016 | 0.003 | 0.004 |
| AK4 (UniProt P27144) | 0.025 | 0.036 | -0.008 | 0.003 | 0.009 | 0.006 | -0.07 | 0.026 | -0.034 | -0.043 |
| ANKRD52 (UniProt Q8NB46) | -0.002 | -0.132 | -0.003 | 0.076 | 0.014 | 0.047 | 0.11 | 0.005 | 0 | 0.039 |
| ACIN1 isoform 5 (UniProt Q9UKV3) | -0.038 | 0.039 | -0.034 | -0.009 | 0.053 | -0.004 | -0.01 | 0.032 | -0.003 | 0.001 |
| ADK (UniProt P55263) | 0.246 | -0.025 | 0.178 | 0.026 | 0 | -0.048 | 0.068 | -0.063 | -0.015 | 0.158 |
| AK2 (UniProt P54819) | -0.003 | 0.05 | -0.019 | 0.016 | 0.033 | -0.025 | -0.018 | 0.008 | -0.025 | 0.019 |
| ADAR isoform 4 (UniProt P55265) | -0.004 | -0.167 | 0.012 | 0.054 | -0.001 | 0.052 | -0.041 | 0.045 | 0.013 | 0.02 |
| ADD1 isoform 3 (UniProt P35611) | 0.016 | 0.007 | -0.013 | 0.015 | 0.031 | 0.004 | -0.034 | 0.03 | 0.006 | -0.01 |
